Assay [1] is described as follows: ATG_TAL_CIS: Attagene CIS-FACTORIAL HepG2 Assay for human TAL Basal Promoter (AID 2282966).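 Also: background control endpoint measuring basal TAL promoter reporter mRNA not a specific factor.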 Particulars: HepG2 Attagene cis-factorial TAL promoter reporter; actives raise or lower the signal. A digest of the protocol:
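Readout: reporter mRNA, fluorescence by CE. System: HepG2, transient multi-reporter transfection, endogenous TF activity. Exposure: 24 h. Analysis: bidirectional, DMSO-normalized; background control.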

Assay [2] in a line: ATG_TGFb_CIS: Attagene CIS-FACTORIAL HepG2 Assay for human Transforming Growth Factor (TGF) (AID 2282967). Particulars: HepG2 Attagene CIS TGFb reporter, mRNA transcription; actives raise or lower the signal. In a few lines:
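HepG2 cells transiently transfected with cis-promoter-driven multiplexed reporter units; 24 h compound exposure. Reporter mRNA measured by RT-PCR, 6-FAM labeling, HpaI digestion and capillary electrophoresis; bidirectional fit versus DMSO baseline.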

Assay [3] can be described thus: ATG_VDRE_CIS: Attagene CIS-FACTORIAL HepG2 Assay for human Vitamin D Receptor Element (VDRE) (AID 2282968). Particulars: HepG2 VDRE cis-reporter transcription, actives raise or lower the signal. A digest of the protocol:
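RT-PCR/CE readout of reporter mRNA; HepG2, transient transfection, 24 h dosing; DMSO baseline; bidirectional analysis.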

Assay [4] concerns the target Steroid hormone receptor ERR1 (Homo sapiens) (UniProt P11474). In words: ATG_ERRa_TRANS: Attagene TRANS-FACTORIAL HepG2 Assay for human Estrogen-Related Receptor alpha (ERRa) (AID 2282971; active = hit-call score of the fitted dose curve at least 0.9, where 1 is the maximum). Particulars: HepG2 Attagene TRANS reporter, ERRa transactivation. In a few lines:
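HepG2 cells were transiently transfected with multiple GAL4-UAS reporter units, then dosed with compound for 24 h. Total RNA was reverse-transcribed, reporter cDNA PCR-amplified and fluorescently labelled, and fragments resolved by capillary electrophoresis; induction was compared with DMSO.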

For assay [5], the target named is X-box-binding protein 1 (Homo sapiens) (UniProt P17861). In words: ATG_Xbp1_CIS: Attagene CIS-FACTORIAL HepG2 Assay for human X-box Binding Protein 1 (XBP1) (AID 2282972). Particulars: HepG2 XBP1 cis-element reporter, Attagene multiplex; actives raise or lower the signal. In a few lines: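 After a 24-hour chemical exposure of HepG2 cells carrying cis-regulated reporters, reporter mRNA levels are assessed. Quantification uses RT-PCR, 6-FAM labelling and capillary electrophoresis. Gain- or loss-of-signal is fitted against DMSO.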
Chain of X-box-binding protein 1 (Homo sapiens) (P17861 whole entry, looked up): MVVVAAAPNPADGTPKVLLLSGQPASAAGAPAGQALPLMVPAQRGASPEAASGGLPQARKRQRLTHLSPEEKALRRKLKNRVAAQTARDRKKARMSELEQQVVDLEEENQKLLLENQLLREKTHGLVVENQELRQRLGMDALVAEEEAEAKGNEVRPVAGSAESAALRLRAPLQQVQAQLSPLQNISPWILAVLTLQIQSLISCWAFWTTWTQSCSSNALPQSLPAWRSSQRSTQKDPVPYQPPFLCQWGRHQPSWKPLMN

The nature of assay [6]: ATG_M_19_TRANS: Attagene TRANS-FACTORIAL HepG2 Assay for M19 Transcription Factor (Internal Marker) (AID 2282974; active = hit-call score of the fitted dose curve at least 0.9, where 1 is the maximum). Particulars: HepG2 Attagene TRANS-FACTORIAL M19 internal marker reporter. In a few lines:
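Gain-of-signal in reporter mRNA, relative to DMSO, was scored from capillary electrophoresis fluorescence. HepG2 cells carried transiently transfected multiple reporter transcription units and were incubated with test chemicals for 24 h.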

For assay [7], the target named is Glucocorticoid receptor (Homo sapiens) (UniProt P04150). In words: ATG_GR_TRANS: Attagene TRANS-FACTORIAL HepG2 Assay for human Glucocorticoid Receptor (GR) (AID 2282978; active = hit-call score of the fitted dose curve at least 0.9, where 1 is the maximum;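 also: activators score as hits since higher reporter transcript over DMSO is fitted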). Particulars: HepG2 Attagene TRANS GR reporter, mRNA transcription. A digest of the protocol: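 HepG2 transient transfection, multiple reporter units, GAL4-UAS under NR-GAL4 chimera control. 24 h treatment. Reporter mRNA by RT-PCR/CE fluorescence, DMSO as negative control.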
Chain of Glucocorticoid receptor (Homo sapiens) (P04150 whole entry, looked up, the tested form may be a part): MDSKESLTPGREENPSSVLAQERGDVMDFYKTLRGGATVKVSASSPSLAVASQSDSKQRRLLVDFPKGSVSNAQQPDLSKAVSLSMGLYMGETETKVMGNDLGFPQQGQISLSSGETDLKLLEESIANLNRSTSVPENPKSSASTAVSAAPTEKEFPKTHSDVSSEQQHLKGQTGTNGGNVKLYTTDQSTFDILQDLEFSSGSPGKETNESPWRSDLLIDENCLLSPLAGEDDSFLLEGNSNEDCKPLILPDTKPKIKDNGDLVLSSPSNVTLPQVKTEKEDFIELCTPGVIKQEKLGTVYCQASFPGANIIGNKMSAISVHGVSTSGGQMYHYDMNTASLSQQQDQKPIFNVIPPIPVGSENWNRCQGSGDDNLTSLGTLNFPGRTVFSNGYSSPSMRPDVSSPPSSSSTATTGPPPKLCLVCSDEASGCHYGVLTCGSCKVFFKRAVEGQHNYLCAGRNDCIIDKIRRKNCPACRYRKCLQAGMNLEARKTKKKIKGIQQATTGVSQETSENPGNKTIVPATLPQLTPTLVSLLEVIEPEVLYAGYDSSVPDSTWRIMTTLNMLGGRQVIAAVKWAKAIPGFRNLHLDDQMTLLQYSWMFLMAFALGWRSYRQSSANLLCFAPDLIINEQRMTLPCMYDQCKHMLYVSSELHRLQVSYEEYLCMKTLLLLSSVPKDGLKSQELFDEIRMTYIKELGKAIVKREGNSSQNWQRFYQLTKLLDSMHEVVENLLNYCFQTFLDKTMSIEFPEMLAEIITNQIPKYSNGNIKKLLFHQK

For assay [8], the target named is Oxysterols receptor LXR-alpha (Homo sapiens) (UniProt Q13133). In words: ATG_LXRa_TRANS: Attagene TRANS-FACTORIAL HepG2 Assay for human Liver X Receptor alpha (LXRa) (AID 2282980; active = hit-call score of the fitted dose curve at least 0.9, where 1 is the maximum). Particulars: HepG2 Attagene TRANS reporter, LXRa transactivation. In a few lines:
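Transient HepG2 transfectants, 24 h dosing, RT-PCR/CE mRNA reporter quantitation; gain-of-signal vs DMSO.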

Assay [9] concerns the target Oxysterols receptor LXR-beta (Homo sapiens) (UniProt P55055). In words: ATG_LXRb_TRANS: Attagene TRANS-FACTORIAL HepG2 Assay for human Liver X Receptor beta (LXRb) (AID 2282981; active = hit-call score of the fitted dose curve at least 0.9, where 1 is the maximum). Particulars: HepG2 Attagene TRANS GAL4-LXRb reporter, mRNA. A digest of the protocol: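 In this TRANS format, exogenous chimeric NR-Gal4 protein activity, not endogenous factors, drives reporter expression in transfected human HepG2 cells. Exposure lasted 24 h; reporter mRNA was read by fluorescent capillary electrophoresis.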

Assay [10] addresses Hepatocyte nuclear factor 4-alpha (Homo sapiens) (UniProt P41235). The assay can be described thus: ATG_HNF4a_TRANS: Attagene TRANS-FACTORIAL HepG2 Assay for human Hepatocyte Nuclear Factor 4 alpha (HNF4a) (AID 2282982; active = hit-call score of the fitted dose curve at least 0.9, where 1 is the maximum). Particulars: HepG2 HNF4a transactivation reporter, mRNA readout. In a few lines: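 Cells used were human HepG2, transiently carrying GAL4-UAS reporter units read out against exogenous NR-GAL4 chimeras. Reporter transcript levels after 24 h dosing were quantified by fluorescent RT-PCR and capillary electrophoresis.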

A short description of assay [11]: ATG_M_06_TRANS: Attagene TRANS-FACTORIAL HepG2 Assay for M06 Transcription Factor (Internal Marker) (AID 2282983; active = hit-call score of the fitted dose curve at least 0.9, where 1 is the maximum). Particulars: HepG2 Attagene TRANS M06 internal marker reporter. In a few lines: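 Measured by capillary electrophoresis of fluorescently labelled RT-PCR products, this endpoint reflects reporter mRNA in HepG2 cells harbouring exogenous NR-GAL4 reporter constructs after 24 h exposure, with DMSO as baseline.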

Assay [12] has as its target Transcriptional activator Myb (Homo sapiens) (UniProt P10242). In words: ATG_Myb_CIS: Attagene CIS-FACTORIAL HepG2 Assay for human Myeloblastosis (Myb) Proto-Oncogene Transcription Factor (AID 2282986). Particulars: HepG2 Attagene CIS-FACTORIAL Myb reporter transcription; actives raise or lower the signal. In a few lines: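 Multiplexed cis-reporter system in HepG2: transient transfection, 24 h treatment, mRNA readout by RT-PCR and capillary electrophoresis. Both increases and decreases are scored versus DMSO negative control.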

For assay [13], the target named is Nuclear respiratory factor 1 (Homo sapiens) (UniProt Q16656). The assay can be described thus: ATG_NRF1_CIS: Attagene CIS-FACTORIAL HepG2 Assay for human Nuclear Respiratory Factor 1 (NRF1) Orphan Gene (AID 2282987). Particulars: HepG2 NRF1 cis-element reporter, Attagene multiplex; actives raise or lower the signal. In a few lines: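 Endogenous factor activity was captured via cis-element-driven reporter transcripts in HepG2 cells. Following 24 h chemical treatment, transcripts were quantified by RT-PCR and capillary electrophoresis.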
Chain of Nuclear respiratory factor 1 (Homo sapiens) (Q16656 whole entry, looked up): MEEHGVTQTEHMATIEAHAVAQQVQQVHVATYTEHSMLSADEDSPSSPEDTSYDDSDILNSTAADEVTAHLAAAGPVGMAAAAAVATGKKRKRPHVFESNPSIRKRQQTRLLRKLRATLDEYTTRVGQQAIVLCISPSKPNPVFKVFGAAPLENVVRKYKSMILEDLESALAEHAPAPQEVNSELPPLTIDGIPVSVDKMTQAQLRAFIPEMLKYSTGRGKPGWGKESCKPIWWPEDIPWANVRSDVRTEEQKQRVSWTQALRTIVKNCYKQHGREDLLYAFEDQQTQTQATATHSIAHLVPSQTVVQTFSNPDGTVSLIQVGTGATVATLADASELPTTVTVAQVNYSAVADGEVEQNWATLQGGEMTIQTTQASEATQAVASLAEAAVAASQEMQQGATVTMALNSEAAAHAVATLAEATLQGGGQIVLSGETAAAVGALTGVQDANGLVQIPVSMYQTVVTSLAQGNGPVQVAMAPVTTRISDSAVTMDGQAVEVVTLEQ

Assay [14] can be described thus: ATG_NFI_CIS: Attagene CIS-FACTORIAL HepG2 Assay for human Nuclear Factor I (NFI) (AID 2282989). Particulars: HepG2 cis-regulatory reporter, NFI response element transcription; actives raise or lower the signal. In a few lines: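 HepG2 cells transiently transfected with cis-element-driven multiplexed reporter transcription units, dosed for 24 h. Reporter mRNA quantified by RT-PCR, fluorescent labelling, HpaI digestion and capillary electrophoresis; bidirectional fit versus DMSO baseline.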

Assay [15] is described as follows: ATG_GAL4_TRANS: Attagene TRANS-FACTORIAL HepG2 Assay for GAL4 (Internal Marker) (AID 2282976; active = hit-call score of the fitted dose curve at least 0.9, where 1 is the maximum). Particulars: HepG2 Attagene TRANS GAL4 internal marker reporter. In a few lines: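 Fluorescence from capillary electrophoresis of labelled RT-PCR products quantifies reporter mRNA induction after 24 h dosing of HepG2 cells carrying transfected GAL4-UAS reporter transcription units. Vehicle DMSO serves as baseline.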

Assay [16] in a line: ATG_M_32_TRANS: Attagene TRANS-FACTORIAL HepG2 Assay for M32 Transcription Factor (Internal Marker) (AID 2282984; active = hit-call score of the fitted dose curve at least 0.9, where 1 is the maximum;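 also: transcript level of a background control reporter unit measured by RT-PCR and capillary electrophoresis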). Particulars: HepG2 Attagene TRANS M32 internal marker reporter. A digest of the protocol: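 Human hepatoma HepG2, transient MRTU transfection, 24 h treatment. RNA → RT-PCR → fluorescent primer extension → HpaI digest (2 h, 37 C) → CE. Positive-direction fit vs DMSO.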

Assay [17] has as its target Estrogen-related receptor gamma (Homo sapiens) (UniProt P62508). The assay can be described thus: ATG_ERRg_TRANS: Attagene TRANS-FACTORIAL HepG2 Assay for human Estrogen-Related Receptor gamma (ERRg) (AID 2282977; active = hit-call score of the fitted dose curve at least 0.9, where 1 is the maximum;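 also: hits increase reporter signal over DMSO so potencies reflect activators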). Particulars: HepG2 Attagene TRANS reporter, ERRg transactivation. A digest of the protocol:
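HepG2 cells transiently transfected with multiplexed GAL4-UAS reporter units driven by chimeric NR-Gal4 proteins; 24 h exposure. Reporter mRNA quantified by RT-PCR, fluorescent labelling, HpaI digestion and capillary electrophoresis; gain of signal vs DMSO.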

For assay [18], the target named is Nuclear receptor subfamily 4 group A member 2 (Homo sapiens) (UniProt P43354). The assay can be described thus: ATG_NURR1_TRANS: Attagene TRANS-FACTORIAL HepG2 Assay for human Nuclear Receptor Related Protein 1 (NURR1) (AID 2282985; active = hit-call score of the fitted dose curve at least 0.9, where 1 is the maximum). Particulars: HepG2 Attagene TRANS reporter, mRNA readout. A digest of the protocol:
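After 24 h chemical dosing, total RNA from transiently transfected HepG2 cells was reverse-transcribed and reporter cDNA PCR-amplified, FAM-labelled and analysed by capillary electrophoresis. Activity fitted in positive direction, DMSO as negative control.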

The target of assay [19] is Bile acid receptor (Homo sapiens) (UniProt Q96RI1). In words: ATG_FXR_TRANS: Attagene TRANS-FACTORIAL HepG2 Assay for Farnesoid X Receptor (FXR) (AID 2282979; active = hit-call score of the fitted dose curve at least 0.9, where 1 is the maximum;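 also: hits raise reporter mRNA above DMSO so AC50 marks FXR activation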). Particulars: HepG2 Attagene TRANS FXR-GAL4 reporter transcription. In a few lines: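 Chimeric FXR-GAL4 activity in transiently transfected human HepG2 liver cells is scored as induction of reporter mRNA after 24 h of dosing. Detection uses RT-PCR with fluorescent labelling and capillary electrophoresis, with DMSO serving as baseline.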
Chain of Bile acid receptor (Homo sapiens) (Q96RI1 whole entry, looked up, the tested form may be a part): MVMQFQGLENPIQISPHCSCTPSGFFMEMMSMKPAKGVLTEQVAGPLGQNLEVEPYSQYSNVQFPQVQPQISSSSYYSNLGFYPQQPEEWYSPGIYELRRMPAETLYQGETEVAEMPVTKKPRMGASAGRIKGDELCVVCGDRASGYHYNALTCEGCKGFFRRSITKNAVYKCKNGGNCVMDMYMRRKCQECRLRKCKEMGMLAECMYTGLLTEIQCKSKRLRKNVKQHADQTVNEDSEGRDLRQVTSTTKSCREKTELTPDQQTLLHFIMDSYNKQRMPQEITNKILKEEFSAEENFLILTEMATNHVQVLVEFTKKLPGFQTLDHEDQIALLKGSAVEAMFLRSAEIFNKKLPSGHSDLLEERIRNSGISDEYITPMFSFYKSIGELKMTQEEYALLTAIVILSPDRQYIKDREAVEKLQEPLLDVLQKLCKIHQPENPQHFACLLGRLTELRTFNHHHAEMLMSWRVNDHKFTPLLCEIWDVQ

Records with an inconclusive call do not appear. The source made the active and inactive calls. The calls were made as follows, unless noted: active = hit-call score of the fitted dose curve at least 0.9, where 1 is the maximum; inactive = score below 0.9.

Chain of Oxysterols receptor LXR-beta (Homo sapiens) (P55055 whole entry, looked up, the tested form may be a part): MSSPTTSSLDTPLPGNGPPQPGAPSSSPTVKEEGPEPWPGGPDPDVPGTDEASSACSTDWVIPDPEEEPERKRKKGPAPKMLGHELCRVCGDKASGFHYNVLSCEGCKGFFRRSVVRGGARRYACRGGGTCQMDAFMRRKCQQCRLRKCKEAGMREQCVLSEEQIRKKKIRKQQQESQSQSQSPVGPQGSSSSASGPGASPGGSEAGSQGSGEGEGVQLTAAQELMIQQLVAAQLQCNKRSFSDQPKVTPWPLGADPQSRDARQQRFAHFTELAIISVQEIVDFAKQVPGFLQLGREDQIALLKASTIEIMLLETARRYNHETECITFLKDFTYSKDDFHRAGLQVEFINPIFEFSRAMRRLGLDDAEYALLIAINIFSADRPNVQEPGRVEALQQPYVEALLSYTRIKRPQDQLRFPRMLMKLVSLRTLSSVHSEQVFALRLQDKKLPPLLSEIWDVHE
Chain of Transcriptional activator Myb (Homo sapiens) (P10242 whole entry, looked up): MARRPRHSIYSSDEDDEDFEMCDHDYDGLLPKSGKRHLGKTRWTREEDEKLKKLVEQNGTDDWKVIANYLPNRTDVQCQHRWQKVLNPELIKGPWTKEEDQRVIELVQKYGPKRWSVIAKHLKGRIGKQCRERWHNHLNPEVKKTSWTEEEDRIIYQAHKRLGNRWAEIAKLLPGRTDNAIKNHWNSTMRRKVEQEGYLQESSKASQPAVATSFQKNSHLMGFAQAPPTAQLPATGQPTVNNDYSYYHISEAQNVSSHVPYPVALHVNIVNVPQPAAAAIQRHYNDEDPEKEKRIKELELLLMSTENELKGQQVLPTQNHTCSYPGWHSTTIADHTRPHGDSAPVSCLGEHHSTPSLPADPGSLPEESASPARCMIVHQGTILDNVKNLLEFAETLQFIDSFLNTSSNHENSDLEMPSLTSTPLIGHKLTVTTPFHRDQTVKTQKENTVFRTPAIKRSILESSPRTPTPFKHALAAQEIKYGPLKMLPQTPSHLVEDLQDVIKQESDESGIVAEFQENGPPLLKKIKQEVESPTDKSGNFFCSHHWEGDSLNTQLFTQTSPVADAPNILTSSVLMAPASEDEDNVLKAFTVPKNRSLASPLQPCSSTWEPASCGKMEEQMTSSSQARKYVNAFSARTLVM
Chain of Oxysterols receptor LXR-alpha (Homo sapiens) (Q13133 whole entry, looked up): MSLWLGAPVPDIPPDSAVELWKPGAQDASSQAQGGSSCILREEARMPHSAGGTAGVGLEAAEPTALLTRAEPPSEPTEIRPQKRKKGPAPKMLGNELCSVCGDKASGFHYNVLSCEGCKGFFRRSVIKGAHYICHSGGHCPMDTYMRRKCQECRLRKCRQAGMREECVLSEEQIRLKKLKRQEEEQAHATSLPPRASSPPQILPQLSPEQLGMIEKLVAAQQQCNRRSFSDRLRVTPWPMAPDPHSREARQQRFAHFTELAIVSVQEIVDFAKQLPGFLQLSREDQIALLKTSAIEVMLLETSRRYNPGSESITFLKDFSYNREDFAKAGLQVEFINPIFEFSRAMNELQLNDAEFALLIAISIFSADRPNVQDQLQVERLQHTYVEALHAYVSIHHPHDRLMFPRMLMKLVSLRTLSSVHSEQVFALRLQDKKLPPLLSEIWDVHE
Chain of Steroid hormone receptor ERR1 (Homo sapiens) (P11474 whole entry, looked up, the tested form may be a part): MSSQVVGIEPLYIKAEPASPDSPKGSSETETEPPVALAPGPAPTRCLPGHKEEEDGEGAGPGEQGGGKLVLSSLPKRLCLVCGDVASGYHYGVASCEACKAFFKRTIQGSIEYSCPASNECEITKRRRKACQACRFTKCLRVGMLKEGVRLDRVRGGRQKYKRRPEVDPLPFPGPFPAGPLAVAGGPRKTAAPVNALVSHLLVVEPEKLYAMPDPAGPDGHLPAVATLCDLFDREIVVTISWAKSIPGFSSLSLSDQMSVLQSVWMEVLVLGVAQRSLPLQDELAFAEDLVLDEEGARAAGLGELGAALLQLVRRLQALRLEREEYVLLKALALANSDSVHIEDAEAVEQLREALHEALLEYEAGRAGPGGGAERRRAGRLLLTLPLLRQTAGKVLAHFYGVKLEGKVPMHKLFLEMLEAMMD
Chain of Estrogen-related receptor gamma (Homo sapiens) (P62508 whole entry, looked up, the tested form may be a part): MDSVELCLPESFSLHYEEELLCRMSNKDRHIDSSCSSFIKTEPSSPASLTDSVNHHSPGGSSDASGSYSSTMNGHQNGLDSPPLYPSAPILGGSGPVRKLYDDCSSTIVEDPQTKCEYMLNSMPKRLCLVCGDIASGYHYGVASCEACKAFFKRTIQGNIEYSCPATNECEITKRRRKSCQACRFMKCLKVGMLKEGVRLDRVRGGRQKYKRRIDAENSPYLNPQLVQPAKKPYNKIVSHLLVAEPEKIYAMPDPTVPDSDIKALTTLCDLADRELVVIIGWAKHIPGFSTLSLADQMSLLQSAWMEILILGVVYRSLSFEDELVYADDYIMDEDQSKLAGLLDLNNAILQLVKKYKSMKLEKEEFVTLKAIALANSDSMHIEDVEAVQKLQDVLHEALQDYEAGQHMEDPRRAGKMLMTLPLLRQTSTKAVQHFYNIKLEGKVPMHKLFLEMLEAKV
Chain of Hepatocyte nuclear factor 4-alpha (Homo sapiens) (P41235 whole entry, looked up, the tested form may be a part): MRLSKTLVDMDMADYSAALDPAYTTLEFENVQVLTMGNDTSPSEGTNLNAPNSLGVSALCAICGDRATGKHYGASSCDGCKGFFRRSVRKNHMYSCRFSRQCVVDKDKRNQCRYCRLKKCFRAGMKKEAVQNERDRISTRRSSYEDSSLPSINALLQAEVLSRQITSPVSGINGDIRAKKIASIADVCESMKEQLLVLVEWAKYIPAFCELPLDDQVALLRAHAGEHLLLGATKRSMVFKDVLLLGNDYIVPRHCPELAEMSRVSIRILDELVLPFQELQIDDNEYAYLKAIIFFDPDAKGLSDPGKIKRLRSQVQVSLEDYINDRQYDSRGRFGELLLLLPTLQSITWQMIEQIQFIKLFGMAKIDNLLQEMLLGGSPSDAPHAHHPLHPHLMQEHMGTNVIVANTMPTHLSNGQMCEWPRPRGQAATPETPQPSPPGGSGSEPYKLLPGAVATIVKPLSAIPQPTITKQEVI

`C=CC(=C)CCCC(C)(C)OC(C)=O`: the result in assay [1], in assay [2], in [3], in assay [4], in assay [5] and in [6] was inactive. In addition, the molecule was called inactive in [7], in [8], in [9], in assay [10], in assay [11] and in assay [12]. The call in [13] and in [14] was inactive.
For `CCC(=O)O[C@@H]1C[C@H]2CC[C@]1(C)C2(C)C`, the outcome in assay [1], in assay [2], in assay [3], in [5], in [6] and in assay [15] was inactive. Besides, the molecule was classed as inactive in assay [7], in assay [9], in assay [16] and in [13].
On to `COC(=O)C=C(C)CCC=C(C)C`, for which the outcome in [1], in assay [2], in assay [4], in [5], in [17] and in assay [8] was inactive. Also, the molecule was called inactive in assay [10], in [11], in assay [16], in [12], in [13] and in assay [14]. Also, in assay [3], the AC50 was 10.5 µM (active).
As to `COC(C)(C)CCO`, the molecule was called inactive in assay [1], in [2], in assay [3], in assay [5], in [6] and in assay [15]. The molecule was called inactive in [17], in assay [7], in assay [9], in assay [16], in assay [12] and in [13]. Moreover, the result in assay [14] was inactive.
With `CCCCCCOC(=O)C(C)C`, the molecule was called inactive in assay [1], in assay [2], in assay [3], in assay [4], in assay [5] and in assay [17]. Further, the molecule was called inactive in [10], in [11], in assay [12], in assay [13] and in [14].
For the molecule `COC(=O)c1cccnc1`, the call in assay [1], in assay [2], in assay [3], in assay [4], in assay [6] and in assay [17] was inactive. Further, the outcome in assay [7], in assay [8], in [10], in [11], in [16] and in [12] was inactive. Further, the outcome in assay [13] and in assay [14] was inactive.
For `CC=CC=CCOC(=O)C(C)C`, the result in assay [1], in assay [2], in [3], in [5], in assay [6] and in assay [15] was inactive. In addition, the molecule was classed as inactive in assay [7], in [9], in assay [10], in assay [16], in assay [18] and in assay [12]. Further, the molecule was classed as inactive in assay [13] and in assay [14].
As to `CCCC1O[C@@H]2C[C@H]3[C@@H]4CCC5=CC(=O)C=C[C@]5(C)[C@H]4[C@@H](O)C[C@]3(C)[C@]2(C(=O)CO)O1` (some centres undefined), the molecule was classed as inactive in assay [1], in assay [3], in assay [4], in assay [5], in assay [19] and in [11]. For the same molecule, the outcome in assay [18], in assay [12], in [13] and in assay [14] was inactive. Besides, the AC50 in assay [2] was 9.41 µM (active).
As for `O=[N+]([O-])c1cccc(Cl)c1`, the result in [1], in [2], in assay [3], in assay [4], in assay [5] and in assay [11] was inactive. Moreover, the result in assay [12], in assay [13] and in [14] was inactive.
Consider `CS(=O)(=O)c1ccc(Cl)cc1`, for which the outcome in assay [1], in assay [2], in [3], in [4], in assay [15] and in assay [17] was inactive. The molecule was classed as inactive in assay [7], in assay [8], in assay [11], in assay [16], in assay [13] and in assay [14].
Regarding `CN1C(=O)c2ccccc2C1=O`, the result in assay [1], in assay [2], in assay [3], in assay [4], in [5] and in [15] was inactive. Also, the call in assay [17], in [7], in assay [10], in [11], in [18] and in assay [13] was inactive. For the same molecule, in assay [14], the outcome was inactive.
